Measured values: PubChem BioAssay (Tox21)
Records with an inconclusive call do not appear. The source made the active and inactive calls. Calls come from the whole dose curve; as a rule, active = well fitted cell-killing curve with a large enough effect in the repeat runs; inconclusive = weak or mixed curves, or effect the other way; inactive = flat fitted curve, though single readings scatter.

Assay: qHTS RealTime-Glo MT Cell Viability Assay in HEK293 cells - 16 hour (AID 1224872); note: top concentration of the series differs between compounds; nearly all actives have a fitted effect of over 50% in size
Conditions: RealTime-Glo luminescence; series mostly up to 76.8 µM; activity change, negative = cytotoxicity: at the top concentration
From the text: National Center for Advancing Translational Sciences [NCATS]
NIH Chemical Genomics Center [NCGC]
U.S. Environmental Protection Agency [EPA]
National Institutes of Environmental Health Sciences [NIEHS]
National Toxicology Program [NTP]
U.S. Food and Drug Administration [FDA]
Measure of cell viability is critical in the cell-base assay. Analysis of cell viability is necessary for the characterization of cell responses to cytotoxic drugs and environmental stress. A RealTime-Glo MT Cell Viability Assay to monitor cell viability in real time of continues cell culture during 40 hours of compound treatment was used to screen Tox21 10K library compounds in Hek293 cells. The RealTime-Glo MT Cell Viability Assay is a nonlytic, homogeneous, bioluminescent method to measure cell viability in real time using a simple, plate-based method. The assay involves adding NanoLuc luciferase and a cell-permeant prosubstrate to cells in culture. Viable cells reduce the proprietary prosubstrate to generate a substrate for NanoLuc luciferase. This substrate diffuses from cells into the surrounding culture medium, where it is rapidly used by the NanoLuc Enzyme to produce a luminescent signal. The signal correlates with the number of viable cells, making the assay well suited for cytotoxicity studies.
Tox21 Assay Protocol Summary:
The mixture of Hek293 cell suspension and reagents were dispensed at 600cells/6 ul/well in 1536-well tissue culture treated black solid bottom plates using a Multidrop dispenser. After the assay plates were incubated at a 37 C/5% CO2 incubator for 5 hours, 23 nL of compounds dissolved in DMSO, positive and negative controls was transferred to the assay plate by a pintool work station. The plates were incubated at 37 C for 40 hours. The luminescence intensity were measured at 0h, 8h, 16h, 24h, 32h and 40h time points using ViewLux plate reader during compound treatment.
% is set by controls: 0 for no effect and ±100 for the full control effect.

For CC12CCC(C(=O)C1=O)C2(C)C (stereo not given), which “activity change, negative = cytotoxicity” value is on record?
Its value is 1.54% (inactive).

With CC(C)(C)c1ccc(-c2ccc(C(C)(C)C)cc2)cc1 as the compound, how does the “activity change, negative = cytotoxicity” value read?
Its value is 2.13% (inactive).

Which “activity change, negative = cytotoxicity” value does the source give for NCCCC(N)(C(=O)O)C(F)F (stereo not given) here?
Its value is 2.34% [at 35.3 µM] (inactive).

With O=[N+]([O-])c1ccc(/C=N\O)o1 as the compound, how does the “activity change, negative = cytotoxicity” value read?
Its value is 0.549% [at 35.3 µM] (inactive).

With COc1cc(-c2ccc(=O)[nH]n2)ccc1OC(F)F as the compound, how does the “activity change, negative = cytotoxicity” value read?
The value was 0.907% [at 35.3 µM] (inactive).

For Cc1coc2ccccc2c1=O, which “activity change, negative = cytotoxicity” value is on record?
The value was -6.15% [at 35.3 µM] (inactive).

With CNCC(O)c1ccc(O)c(O)c1 (stereo not given) as the compound, how does the “activity change, negative = cytotoxicity” value read?
Its value is 3.21% [at 35.3 µM] (inactive).

For O=CN(CCO)CCO, which “activity change, negative = cytotoxicity” value is on record?
Its value is 5.34% (inactive).

For CC(C)(C)C(=O)Oc1ccc(S(=O)(=O)Nc2ccccc2C(=O)NCC(=O)O)cc1, which “activity change, negative = cytotoxicity” value is on record?
Its value is 9.6% [at 35.3 µM] (inactive).

For CCCn1cc[n+](C)c1C, which “activity change, negative = cytotoxicity” value is on record?
The value was 0.615% (inactive).

Which “activity change, negative = cytotoxicity” value does the source give for CC(C)NNC(=O)c1ccncc1 here?
Its value is 0.272% [at 35.3 µM] (inactive).

Which “activity change, negative = cytotoxicity” value does the source give for Cc1ccc(-c2ccccc2C#N)cc1 here?
Its value is 6.55% [at 35.3 µM] (inactive).

With C=CCOCC(O)CO (stereo not given) as the compound, how does the “activity change, negative = cytotoxicity” value read?
Its value is 19.3% (inactive).

Which “activity change, negative = cytotoxicity” value does the source give for COc1cc(C(=O)NCc2ccc(OCCN(C)C)cc2)cc(OC)c1OC here?
The value was -13.9% [at 35.3 µM] (inactive).

With C=C(C)C(=O)OCC1CCCO1 (stereo not given) as the compound, how does the “activity change, negative = cytotoxicity” value read?
Its value is 8.17% (inactive).

With NS(=O)(=O)Cc1noc2ccccc12 as the compound, how does the “activity change, negative = cytotoxicity” value read?
The value was 1.51% [at 35.3 µM] (inactive).

For CN(C)C(=O)Oc1ccc[n+](C)c1, which “activity change, negative = cytotoxicity” value is on record?
Its value is 0.135% [at 35.3 µM] (inactive).

For C=CC(C)(CCC=C(C)C)OC(=O)CC (stereo not given), which “activity change, negative = cytotoxicity” value is on record?
The value was 2.99% (inactive).

Which “activity change, negative = cytotoxicity” value does the source give for CC1=NN(c2cc(S(=O)(=O)O)ccc2Cl)C(=O)C1N=Nc1ccccc1 (stereo not given) here?
Its value is 4.48% (inactive).

Which “activity change, negative = cytotoxicity” value does the source give for CC(C)CCCO here?
Its value is 11.9% (inactive).

Which “activity change, negative = cytotoxicity” value does the source give for CCCCc1nc(Cl)c(CO)n1Cc1ccc(-c2ccccc2-c2nn[nH]n2)cc1 here?
Its value is -12.3% [at 35.3 µM] (inactive).

For COc1cc(C)nc(-n2nc(C)cc2OC)n1, which “activity change, negative = cytotoxicity” value is on record?
Its value is 0.963% [at 35.3 µM] (inactive).

Which “activity change, negative = cytotoxicity” value does the source give for C1CCC2=NCCCN2CC1 here?
The value was 12.1% (inactive).

With CCN1CCOCC1 as the compound, how does the “activity change, negative = cytotoxicity” value read?
The value was -5.1% (inactive).

With NC(=O)N[C@@H](CCC(=O)O)C(=O)O as the compound, how does the “activity change, negative = cytotoxicity” value read?
Its value is 0.164% [at 35.3 µM] (inactive).

For Nc1ccccn1, which “activity change, negative = cytotoxicity” value is on record?
The value was -8.25% (inactive).

With CCCCCCCC1CCCC1=O (stereo not given) as the compound, how does the “activity change, negative = cytotoxicity” value read?
The value was 19% (inactive).

Which “activity change, negative = cytotoxicity” value does the source give for CO[C@@]1(NC(=O)CSC[C@@H](N)C(=O)O)C(=O)N2C(C(=O)O)=C(CSc3nnnn3C)CS[C@@H]21 here?
The value was -9.53% [at 35.3 µM] (inactive).

For CC1(C)[C@@H]2CC[C@@]1(C)[C@H](O)C2, which “activity change, negative = cytotoxicity” value is on record?
Its value is -1.69% (inactive).

With NC(CCC(=O)O)C(=O)O (stereo not given) as the compound, how does the “activity change, negative = cytotoxicity” value read?
Its value is 15.1% (inactive).

For [Ca+2], which “activity change, negative = cytotoxicity” value is on record?
The value was 2.83% (inactive).

With COc1cccc(OC)c1C(=O)N[C@@H]1C(=O)N2[C@@H]1SC(C)(C)[C@@H]2C(=O)O as the compound, how does the “activity change, negative = cytotoxicity” value read?
Its value is 1.37% [at 35.3 µM] (inactive).

Which “activity change, negative = cytotoxicity” value does the source give for CCOCC(C)O (stereo not given) here?
The value was 0.801% (inactive).

With CNCCO as the compound, how does the “activity change, negative = cytotoxicity” value read?
Its value is 23.7% (inactive).

For CC1=CCC(O)(C(C)C)CC1 (stereo not given), which “activity change, negative = cytotoxicity” value is on record?
The value was 2.99% (inactive).

For C=CN1CCCCCC1=O, which “activity change, negative = cytotoxicity” value is on record?
The value was 5.47% (inactive).

With c1ccc(Cc2ccccc2)cc1 as the compound, how does the “activity change, negative = cytotoxicity” value read?
Its value is -7.88% (inactive).

For O=C(CO)[C@@H](O)[C@H](O)[C@@H](O)CO, which “activity change, negative = cytotoxicity” value is on record?
Its value is 10.8% [at 35.3 µM] (inactive).

With Clc1cc(Cl)c(Cl)nc1Cl as the compound, how does the “activity change, negative = cytotoxicity” value read?
Its value is -12.9% (inactive).

Which “activity change, negative = cytotoxicity” value does the source give for C[N+]1(C)CCCC(OC(=O)C(O)(c2ccccc2)c2ccccc2)C1 (stereo not given) here?
The value was -0.0672% [at 35.3 µM] (inactive).
